Bioassay records deposited in PubChem by National Center for Advancing Translational Sciences (NCATS).
IL-1B inflam inh – inflammasome signaling inhibition, IL-1 beta readout; activity change, % at 57.5 µM; hit rate 4.7% among 360,000; THP-1 LPS/ATP IL-1B secretion, AlphaLISA, 16 h; active compounds read low; in the data active = activity change below about -50%; inconclusive = mostly about -30% to -49%
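Secreted IL-1B measured by AlphaLISA bead assay after 16 h compound exposure of THP-1 cells; compounds (final up to 57.5 uM) added 1 h before LPS (250 ng/mL) and ATP (1.25 mM) stimulation; lower signal means less secretion.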
TDP1 cell noCPT – qHTS for Inhibitors of human tyrosyl-DNA phosphodiesterase 1 (TDP1): qHTS in cells in absence of CPT | DT40 Tdp1-/- hTDP1 cells, no CPT, ATP luminescence, 48 h | Potency, µM (titrated, usually from 46.2 µM), for the others: at the top dose activity change, negative = growth inhibition, usual class: inhibitors | hit rate 15% among 420,000; also: potency is read from the fitted curve at half-maximal effect; nearly all actives have a fitted effect of over 55% in size
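Growth of hTDP1-complemented DT40 Tdp1-knockout cells is measured by ATP luminescence after at least 48 hr compound exposure at 37 °C, with DMSO substituting for the 20 nM CPT used in the parallel screen.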
TDP1 cell CPT – growth inhibition of DT40 Tdp1-/-;hTDP1 cells with camptothecin (screen for TDP1 inhibitors) | chicken DT40 Tdp1-/-;hTDP1 cells + 20 nM CPT, ATP luminescence, 48 h | Potency, µM (top dose mostly 46.2 µM), for the others: top-dose activity change, negative = growth inhibition, hits mostly inhibitors | hit rate 12% among 420,000; also: potency is read from the fitted curve at half-maximal effect; nearly all actives have a fitted effect of over 55% in size
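Chicken DT40 Tdp1-/- cells complemented with human TDP1, 400 cells/well, exposed to compounds plus 20 nM camptothecin for at least 48 h at 37 C; viability read as ATP content by CellTiter-Glo luminescence.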
Six1-Eya2 blk – inhibitors of human Six1/Eya2 interaction; AlphaScreen GST-Six1/His-Eya2 binding, biochemical; active compounds read low; activity change, % (concentration not given with the values); hit rate 0.56% among 360,000; AID 651725; in the data active = activity change below about -65%; inconclusive = mostly about -30% to -63%
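Compounds are tested against tagged Six1 and Eya2 proteins bridged by glutathione donor and nickel acceptor beads; after a one-hour incubation at 37 °C without light, AlphaScreen emission is recorded.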
CtBP-E1A blk – inhibitors of CtBP/E1A interaction. AlphaScreen GST-E1A/His-CtBP binding, 1536-well; active compounds read low. activity change, % (no concentration beside the values). hit rate 0.49% among 340,000. AID 651724; in the data active = activity change below about -65%; inconclusive = mostly about -30% to -63%
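Protein mix (5X: 125 nM each GST-E1A, His-CtBP) was incubated with pinned compound 2 h at 37 deg C in dark, in 50 mM Tris pH 8.0 buffer with 300 mM NaCl. Glutathione donor and nickel acceptor beads followed; AlphaScreen signal read after 1 h.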
TDP1 inh – TDP1 (human) enzyme inhibition; Potency, µM (highest dose often 130 µM), for the others: at the highest dose activity change, negative = inhibition, usual class: inhibitors; recombinant TDP1, AlphaScreen DNA substrate cleavage; Q9NUW8; hit rate 0.28% among 350,000; also: potency is read from the fitted curve at half-maximal effect; nearly all actives have a fitted effect of over 40% in size
Target sequence (Q9NUW8 whole entry, looked up): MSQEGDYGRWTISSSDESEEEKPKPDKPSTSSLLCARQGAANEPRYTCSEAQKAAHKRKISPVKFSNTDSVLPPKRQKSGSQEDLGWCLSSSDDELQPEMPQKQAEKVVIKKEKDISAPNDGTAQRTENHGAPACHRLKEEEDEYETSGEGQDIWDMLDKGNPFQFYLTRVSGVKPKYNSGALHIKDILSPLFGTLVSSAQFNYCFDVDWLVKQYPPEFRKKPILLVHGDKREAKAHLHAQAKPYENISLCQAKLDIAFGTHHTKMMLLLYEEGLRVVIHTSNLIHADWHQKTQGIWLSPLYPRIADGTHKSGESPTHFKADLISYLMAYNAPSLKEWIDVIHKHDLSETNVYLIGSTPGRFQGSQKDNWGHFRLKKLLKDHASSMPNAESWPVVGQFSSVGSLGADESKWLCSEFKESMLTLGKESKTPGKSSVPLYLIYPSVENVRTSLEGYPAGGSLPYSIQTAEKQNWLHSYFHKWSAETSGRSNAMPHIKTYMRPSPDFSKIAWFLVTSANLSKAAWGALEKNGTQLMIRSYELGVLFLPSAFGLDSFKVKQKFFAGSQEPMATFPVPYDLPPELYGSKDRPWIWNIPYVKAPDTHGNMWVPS
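Enzyme-compound mixtures sat 15 min at room temperature, followed by a 5 min reaction with 15 nM final substrate and 10 min with AlphaScreen beads. Recombinant human Tdp1 was used at 1 nM final.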
* = called active by the depositor; ? = inconclusive; · = no result shown; [ ] = another dose, or the depositor's remark. Rows were chosen to be rich in hits. Some 18% of all compounds tested hit in one or more screens of this group. Unless noted, calls follow the shape of the dose curve; as a rule, active = well fitted curve in the direction sought with a large enough effect; inconclusive = small, poorly fitted or top-dose-only effect, or another doubt; inactive = no such curve, though single readings can be large; an effect the other way counts as inactive or inconclusive. % is scaled to controls: 0 for no effect and ±100 for the full control effect.

SMILES | IL-1B inflam inh | TDP1 cell noCPT | TDP1 cell CPT | Six1-Eya2 blk | CtBP-E1A blk | TDP1 inh
COc1ccc(-c2nc3ccc(NC(C)=O)cc3c(=O)n2Cc2ccccc2)cc1COc1ccc(NC(C)=O)cc1 | · | 11µM* | ? | · | · | ·
COc1ccc(C2C=C(c3ccccc3)Nc3nc(NC(C)=O)nn32)cc1 (stereo not drawn) | · | ? | -27% | · | · | -3%
COc1ccc(-c2noc(CN(C(=O)c3ccc4c(c3)OCO4)C(C)C)n2)cc1OC | -19 | ? | ? | -3 | -6 | -13%
Cc1ccc(NC(=O)C2(C)CCN2C(=O)c2ccccc2CCc2ccccc2)cc1C (stereo not drawn) | -16 | -95% | 21µM* | 14 | 0 | ·
CN(C)CCN1CCN([C@H]2CS(=O)(=O)N[C@@H]2COCc2ccccc2)CC1 | -25 | -1% | -16% | 13 | -21 | ·
CCc1nc2ccc(C(=O)N3CCN(c4ccccc4)CC3)cn2c1N(C)CCC(C)C | -10 | 21µM* | ? | -3 | -5 | ·
C[C@@H](C(=O)NCCc1ccccc1)N1C(=O)N2CCc3c([nH]c4ccccc34)[C@@]2(C)C1=O | 7 | ? | 18µM* | -11 | -5 | ·
Clc1ncnc2scc(-c3ccccc3)c12 | -70* | ? | ? | 3 | 7 | -1%
COc1ccc(NC(C)C(=O)N/N=C/c2ccccc2OCc2cccc(Br)c2)cc1 (stereo not drawn) | -64* | ? | ? | ? | ? | 11%
Cc1nn(Cc2nc(-c3cccs3)no2)c(C)c1Br | 1 | -27% | -4% | 4 | 12 | -2%
CCOC(=O)C1=C(C)N(C[C@@H]2CC[C@@H](Cc3ccc(-c4ccccc4)cc3)O2)C(=O)NC1C1CC1 (stereo partly drawn) | 11 | 21µM* | ? | -11 | -6 | 1%[56.1 µM]
CN(C)c1ccc2c3c(cccc13)C(=O)N(c1ccccc1)C2=O | · | · | · | · | · | -4%
CC1CCC(CN2C(Nc3ccccc3)=NC[C@@H]2C)CC1 (stereo partly drawn) | 0 | ? | 18µM* | -1 | 5 | ·
CCOc1ccc(N(CC)C(=O)c2nn(-c3ccc(OC)cc3)c(=O)c3c2c2ccccc2n3C)cc1 | 26 | ? | ? | -7 | 7 | 6%
Cc1cccc(C(=O)NCC(=O)OCC(=O)c2ccc(Br)s2)c1 | 2 | -1% | -6% | -5 | 0 | -2%
O=C(NC1CCCC1)c1ccccc1-c1nc2ccccc2[nH]1 | 1 | 2% | 0% | 6 | -2 | 3%
CCc1nnc(NC(=O)c2ccc(-c3ccccc3F)o2)s1 | 0 | 18% | 18% | 15 | -3 | 1%
CCN1CCN(c2oc(-c3ccccc3)nc2S(=O)(=O)c2ccc(C)cc2)CC1 | -56* | ? | ? | -28 | -5 | -4%
COc1cc(F)ccc1-c1csc(C(O)(c2ccccc2)C(F)(F)F)n1 (stereo not drawn) | ? | 15µM* | 23µM* | 8 | 2 | ·
O=[N+]([O-])c1nn(-c2ccc3c(c2)OCCO3)n(O)c1=NC1CCN(Cc2ccccc2)CC1 | 5 | ? | 10µM* | 1 | · | 5%
O=C(c1ccc(F)cc1)N1CCC(C(=O)N(Cc2ccccc2)c2ccccc2)CC1 | -2 | 18µM* | 23µM* | -1 | · | -1%
Cc1nc(NC(=O)c2ccccc2)sc1C1(C)CC(c2ccccc2F)=NO1 (stereo not drawn) | 45 | -95% | -97% | -6 | -13 | 4%
Cc1ccc([N+](=O)[O-])c(OCCN2CCC(Cc3ccccc3)CC2)c1 | -99* | ? | ? | -21 | -1 | -3%
CO[C@@H]1CN(C)C(=O)c2cc(NC(=O)NC3CCCCC3)ccc2OC[C@@H](C)N(CCc2ccccc2)C[C@@H]1C | -6 | ? | 16µM* | -11 | -1 | ·
CNC(=O)C1CCC(Cn2c(=O)c3sccc3n(CC(=O)Nc3ccccc3)c2=O)CC1 (stereo not drawn) | · | -23% | 1% | · | · | 6%
SMILES | IL-1B inflam inh | TDP1 cell noCPT | TDP1 cell CPT | Six1-Eya2 blk | CtBP-E1A blk | TDP1 inh
Cc1cccc(OCCCn2c(CCNC(=O)C3CCCCC3)nc3ccccc32)c1 | · | 12µM* | 13µM* | · | · | -3%
Cc1nc(NS(=O)(=O)c2ccc(Cl)s2)c2c3c(sc2n1)CCCC3 | 44 | ? | ? | -8 | · | 1%
COC(=O)[C@@H]1CCCN1C(=O)c1ccc(OC2CCN(Cc3ccccn3)CC2)cc1 | 3 | 2% | -1% | 8 | -11 | 2%
CCc1ccc(C2=NNC(=Nc3cccc(S(=O)(=O)N(C)C)c3)SC2)cc1 | -70* | 18µM* | 21µM* | -25 | -25 | 3%
C=CCC[C@H](Cc1ccc(F)cc1)C(=O)OC[C@@H](NC(=O)[C@@H](CC=C)CC(=O)N[C@@H](CO)Cc1ccccc1)C(C)(C)C | -60* | 21µM* | 21µM* | -15 | · | 2%
COc1ccc(CNn2c(-c3cccs3)nc3ccccc3c2=O)cc1OC | -79* | 10µM* | 7.3µM* | -4 | · | 2%
Oc1cc2ccccc2cc1-c1n[nH]c(=S)n1Cc1ccco1 | -4 | 4% | -23% | -4 | 2 | 10%
O=C(CNc1ccccc1)N/N=C/c1c(O)ccc2ccccc12 | 216 | 6.5µM* | 10µM* | -22 | ? | ·
CSc1ccccc1NC(=O)C1(C)CCN1C(=O)Cc1ccc(Cl)cc1Cl (stereo not drawn) | 0 | ? | ? | 1 | 8 | ·
COc1ccccc1N(C)S(=O)(=O)c1ccc(C(=O)Nc2ccc3nc(C)sc3c2)cc1 | 7 | ? | 16µM* | -1 | -9 | 3%
COc1cc(OC)cc(C(=O)N[C@H](C(=O)NCc2ccco2)C(C)C)c1 | 11 | 15µM* | 29µM* | 4 | -4 | 0%
COCc1ccc(CN2CCCC(C(=O)Nc3ccc(-c4cccc(OC)c4)cc3)C2)o1 (stereo not drawn) | -5 | 15µM* | ? | -14 | -15 | 10%
Cc1cccc(N2C(=O)c3cccc4c(N)ccc(c34)C2=O)c1 | -58* | -26% | ? | 23 | -3 | -5%
Cc1ccccc1OCC(=O)NCC(=O)OCc1cccc2ccccc12 | · | 0% | -13% | · | · | 0%
CCCCCCCCN1C(=O)[C@H](CC(=O)N2CCC(c3ccccc3)CC2)C[C@@]2(C(=O)OC)CC(C)(C)CC=C12 | -16 | 16µM* | ? | -4 | -7 | ·
CCOc1cc(N2CCOCC2)c(OCC)cc1NC(=O)CSc1ccccc1C(=O)O | 11 | -19% | ? | -6 | -6 | -3%
O=C(c1ccco1)N1CCN(/C(=N/S(=O)(=O)c2cccs2)c2ccccc2Cl)CC1 | -5 | -29% | -14% | 4 | 5 | 0%
NC(=O)c1nsc(C(=O)N(Cc2ccco2)C(C(=O)NCc2ccc(F)cc2)c2ccc(O)cc2)c1N (stereo not drawn) | ? | ? | 16µM* | 3 | -10 | 18%
N#CC1=C(N)NC(SCC(=O)Nc2ccccc2)=C(C#N)C12CCCCC2 | 0 | 23µM* | ? | 17 | 0 | 2%
Cc1ccc(Cl)cc1NC(=O)C1CC(=O)N(C(C)C)C1 (stereo not drawn) | 18 | -6% | 3% | -4 | 5 | ·
